Experiment [1] deals with Thyrotropin receptor (Homo sapiens) (UniProt P16473). Briefly: qHTS assay to identify small molecule agonists of the thyroid stimulating hormone receptor (TSHR) signaling pathway (AID 1224843; calls by dose curve; note: nearly all actives have a fitted effect of over 45% in size). An outline of the steps: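 Agonist-mode screen: TSHR HEK293 cells received test chemicals for half an hour at room temperature, then HTRF cAMP detection reagents for one hour prior to fluorescence measurement. Each chemical ran as a 15-concentration series, triplicated.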
Chain of Thyrotropin receptor (Homo sapiens) (P16473 whole entry, looked up): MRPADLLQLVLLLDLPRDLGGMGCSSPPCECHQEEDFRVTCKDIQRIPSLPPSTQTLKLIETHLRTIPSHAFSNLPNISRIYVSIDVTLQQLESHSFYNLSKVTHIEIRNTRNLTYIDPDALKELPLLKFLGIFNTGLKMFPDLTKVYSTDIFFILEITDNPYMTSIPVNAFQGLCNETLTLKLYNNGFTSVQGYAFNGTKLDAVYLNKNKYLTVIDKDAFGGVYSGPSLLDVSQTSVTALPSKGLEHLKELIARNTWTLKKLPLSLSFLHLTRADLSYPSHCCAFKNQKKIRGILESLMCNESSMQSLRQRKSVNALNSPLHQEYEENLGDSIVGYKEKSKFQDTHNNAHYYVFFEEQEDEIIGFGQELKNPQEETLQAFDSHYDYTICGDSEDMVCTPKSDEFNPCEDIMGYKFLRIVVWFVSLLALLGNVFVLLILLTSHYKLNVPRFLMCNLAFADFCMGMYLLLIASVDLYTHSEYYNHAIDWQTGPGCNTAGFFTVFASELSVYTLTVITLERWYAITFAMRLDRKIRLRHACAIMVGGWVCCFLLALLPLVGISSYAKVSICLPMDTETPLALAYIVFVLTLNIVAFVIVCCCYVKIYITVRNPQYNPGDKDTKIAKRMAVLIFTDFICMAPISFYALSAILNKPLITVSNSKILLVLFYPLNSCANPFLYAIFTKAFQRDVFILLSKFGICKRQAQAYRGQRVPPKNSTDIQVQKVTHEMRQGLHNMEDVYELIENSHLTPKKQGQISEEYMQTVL
Background: In qHTS, concentration-response curves come from the screen itself.

Experiment [2] is described as follows: qHTS assay to identify small molecule agonists of the hypoxia (HIF-1) signaling pathway - cell viability counter screen (AID 1224844; calls by dose curve; note: nearly all actives have a fitted effect of over 50% in size). Summed up:
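Same wells as the HIF-1 reporter screen; ME-180 cells carrying HRE-bla, 17 hr treatment at 37C; CellTiter-Glo luminescence read after 30 min at room temperature.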

Experiment [3] is described as follows: qHTS assay to identify small molecule agonists of H2AX (AID 1224845; active = well fitted activation curve with a large enough effect in the signal ratio in the repeat runs, not every such curve was filed as active; the % refers to the signal ratio). Summed up: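 Wild-type CHO-K1 cells, plated overnight, exposed 3hr at 37C to 15 concentrations (0.76% DMSO final). Lysed, then HTRF anti-pH2AX (S139) cryptate and anti-H2AX-d2 antibodies, 24 hr room temperature; 665/620 nm emission read.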
The nature of experiment [4]: qHTS assay to identify small molecule agonists of the hypoxia (HIF-1) signaling pathway (AID 1224846; active = well fitted activation curve with a large enough effect in the signal ratio in the repeat runs, not every such curve was filed as active; the % refers to the signal ratio). Summed up:
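In ME-180 cells bearing an HRE-bla construct, 17 h treatment with DMSO-dissolved compounds at 37C was followed by CCF4-AM loading to quantify reporter induction.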

Experiment [5] is described as follows: qHTS assay to identify small molecule agonists of H2AX - cell viability counter screen (AID 1224847; calls by dose curve; note: top concentration of the series differs between compounds; nearly all actives have a fitted effect of over 30% in size). An outline of the steps: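 CHO-K1 cells plated overnight at 37C, then exposed 3 h at 37C to compounds at 15 concentrations (0.76% DMSO final). Viability by CellTiter-Glo luminescence after 30 min at room temperature.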
The nature of experiment [6]: qHTS assay to identify small molecule antagonists of the estrogen related receptor (ERR) signaling pathway from Tox21 library (AID 1224848). Note: nearly all actives have a fitted effect of over 50% in size. An outline of the steps: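 Quantitative high-throughput format: ERR reporter cells (2,000/well) pre-incubated 6 h, treated 18 h at 37 C with compounds in DMSO alongside positive and negative controls, then read by ONE-Glo luminescence.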

Experiment [7] can be described thus: qHTS assay to identify small molecule agonists of the estrogen related receptor (ERR) signaling pathway from Tox21 library (AID 1224849; calls by dose curve; note: nearly all actives have a fitted effect of over 15% in size). To be noted: ERR reporter cell line, ONE-Glo luciferase, 18 h; at 92.4 µM (top of the series) unless noted. Summed up:
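Reporter cells (ERR, NTP source) treated with Tox21 10K compounds 18 h, 37 C. Readout: ONE-Glo luminescence, 30 min RT.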

A short description of experiment [8]: qHTS RealTime-Glo MT Cell Viability Assay in HepG2 cells - 24 hour (AID 1224867). Note: nearly all actives have a fitted effect of over 50% in size. Summed up:
(§1)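 HepG2 cells (600/well) were dispensed with RealTime-Glo reagents, incubated 5 h at 37 °C, then treated with compounds in DMSO for up to 40 h. Nonlytic NanoLuc luminescence reflecting viable cells was read at each stated time point.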

The nature of experiment [9]: A CellTox Green Cytotoxicity Assay to monitor cytotoxicity in HEK293 cells - 0 hour (AID 1224869). Note: nearly all actives have a fitted effect of over 50% in size. Summed up: (§2)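 Homogeneous no-lysis format: HEK293 cell suspension mixed with CellTox Green reagent, seeded, incubated 5 h at 37 C/5% CO2, then dosed by pintool with compound in DMSO.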
A short description of experiment [10]: qHTS RealTime-Glo MT Cell Viability Assay in HepG2 cells - 40 hour (AID 1224870). Note: nearly all actives have a fitted effect of over 50% in size. An outline of the steps:
(§3)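 HepG2 cells (600/well) mixed with RealTime-Glo MT reagent, settled 5 h at 37 C/5% CO2 before compound addition. Nonlytic NanoLuc luminescence from viable-cell prosubstrate reduction read repeatedly during 40 h treatment at 37 C.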

A short description of experiment [11]: A CellTox Green Cytotoxicity Assay to monitor cytotoxicity in HEK293 cells - 40 hour (AID 1224871). Note: nearly all actives have a fitted effect of over 45% in size. Summed up:
as §2

Experiment [12] is described as follows: qHTS RealTime-Glo MT Cell Viability Assay in HEK293 cells - 16 hour (AID 1224872). Summed up:
(§4)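 HEK293 cells seeded with NanoLuc/prosubstrate reagent, rested 5 h at 37 C, then dosed and kept at 37 C up to 40 h. Nonlytic real-time luminescence from viable cells read at 0, 8, 16, 24, 32 and 40 h.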

The nature of experiment [13]: qHTS RealTime-Glo MT Cell Viability Assay in HepG2 cells - 8 hour (AID 1224873). Note: nearly all actives have a fitted effect of over 55% in size. Summed up:
as §3

A short description of experiment [14]: A CellTox Green Cytotoxicity Assay to monitor cytotoxicity in HEK293 cells - 24 hour (AID 1224875). Note: nearly all actives have a fitted effect of over 45% in size. An outline of the steps: as §2
Experiment [15] is described as follows: A CellTox Green Cytotoxicity Assay to monitor cytotoxicity in HepG2 cells - 16 hour (AID 1224876). Note: nearly all actives have a fitted effect of over 45% in size. Summed up:
(§5)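 Fluorescent DNA-binding dye, 600 HepG2 cells/well, 5 h preincubation then compound in DMSO; same plates read at 0–40 h, 37 C.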

Experiment [16] in a line: qHTS RealTime-Glo MT Cell Viability Assay in HepG2 cells - 32 hour (AID 1224877). Note: nearly all actives have a fitted effect of over 55% in size. Summed up: as §1
The nature of experiment [17]: A CellTox Green Cytotoxicity Assay to monitor cytotoxicity in HepG2 cells - 24 hour (AID 1224878). Note: nearly all actives have a fitted effect of over 45% in size. Summed up: as §5
A short description of experiment [18]: A CellTox Green Cytotoxicity Assay to monitor cytotoxicity in HepG2 cells - 40 hour (AID 1224879). Note: nearly all actives have a fitted effect of over 40% in size. Summed up:
as §5

Experiment [19] can be described thus: qHTS RealTime-Glo MT Cell Viability Assay in HEK293 cells - 32 hour (AID 1224868). Summed up:
as §4

The nature of experiment [20]: qHTS RealTime-Glo MT Cell Viability Assay in HEK293 cells - 40 hour (AID 1224874). Note: nearly all actives have a fitted effect of over 50% in size. Note: potency is the fitted concentration of half-maximal effect. To be noted: RealTime-Glo luminescence; max response: active compounds read low. Summed up:
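Measured as luminescence from the same continuously cultured HEK293 wells at successive time points (0, 8, 16, 24, 32, 40 h) after compound addition. Reagent present from seeding; dosing at 5 h; incubation 37 C.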

A number with no mark means an inactive call. Results filed as inconclusive are left out. The source made the active and inactive calls. Unless noted, calls come from the whole dose curve; as a rule, active = well fitted curve in the direction sought with a large enough effect in the repeat runs; inconclusive = weak or mixed curves; inactive = no such curve, though single readings can be large; an effect the other way counts as inactive or inconclusive.
% is set by controls: 0 for no effect and ±100 for the full control effect.

Turning to `CC(COC(C)(C)C)OCCCO` (configuration not stated), the Potency entry in experiment [1], in experiment [5], in experiment [6], in [11], in experiment [12] and in experiment [18] was “inactive” each time. In addition, the result in experiment [2], in experiment [3], in experiment [4], in experiment [8], in [9] and in [10] was inactive. Also, the result in experiment [13], in experiment [14], in experiment [15], in experiment [16] and in experiment [17] was inactive. Besides, the activity change, positive = activation in [7] was 3.31%.

Turning to `O=S(O)(O)=S`, the activation was 8.08% [at 8.39 µM] in [1] and -1% [at 7.01 µM] in experiment [4]. Also, the activity change, negative = cytotoxicity in [2] is -1.07% [at 6.97 µM]; in experiment [5], 0.0189% [at 14 µM]; in [8], 4.23% [at 6.97 µM]; in experiment [12] it was 0.498% [at 6.97 µM]. In [3], the activation (H2AX phosphorylation) was 2.44% [at 14 µM]. Moreover, the activity, negative = inhibition in experiment [6] was 8.94% [at 8.39 µM]. Besides, in experiment [7], the activity change, positive = activation is 4.43% [at 8.39 µM]. Also, the results for the activity change, negative = cytotoxic in experiment [19], in experiment [10] and in experiment [16] were 0.732% [at 6.97 µM], 5.36% [at 6.97 µM] and 5.2% [at 6.97 µM], respectively. Moreover, the cytotoxicity in experiment [9] is 0.0066% [at 6.97 µM]; in experiment [17] it was -1.5% [at 6.97 µM]. Besides, the cytotoxicity increase is -0.26% [at 6.97 µM] in experiment [11], -0.212% [at 6.97 µM] in experiment [15] and -1.37% [at 6.97 µM] in experiment [18]. The viability change, negative = cytotoxic in experiment [13] was 0.222% [at 6.97 µM]. Also, the max response in experiment [20] was 0.994%. The activity change in experiment [14] was -0.341% [at 6.97 µM].

In the case of `O=C1c2cccc3c2[C@H](CCC3)CN1[C@@H]1CN2CCC1CC2`, the Potency entry in experiment [1], in [5], in experiment [6], in experiment [11], in experiment [12] and in [18] was “inactive” each time. Further, the outcome in experiment [2], in experiment [3], in experiment [4], in experiment [8], in [9] and in experiment [10] was inactive. The result in [13], in experiment [14], in experiment [15] and in experiment [16] was inactive. Further, the activity change, positive = activation in experiment [7] is 20.8% [at 42.5 µM] (active). Also, the Potency in [20] is 6.01 µM (active).

`CC(=C(CCOC(=O)C(C)C)SSC(CCOC(=O)C(C)C)=C(C)N(C=O)Cc1cnc(C)nc1N)N(C=O)Cc1cnc(C)nc1N`: the Potency result in experiment [1], in experiment [5], in [6], in experiment [19], in [11] and in [12] was “inactive” each time. The compound was classed as inactive in [2], in [3], in [4], in [8], in [9] and in [10]. Also, the compound was called inactive in experiment [13], in experiment [14] and in experiment [16]. In experiment [7], the activity change, positive = activation was 0.537% [at 42.5 µM]. In addition, the max response in experiment [20] is 3.74%.

In the case of `Cc1ccc(S(=O)(=O)O)c(C)c1`, the Potency result in [1], in [5], in experiment [6], in [19], in [11] and in experiment [12] was “inactive” throughout. The Potency result in experiment [18] is “inactive”. Further, the compound was called inactive in [2], in experiment [3], in [4], in [8], in experiment [9] and in [10]. Besides, the compound was called inactive in experiment [13], in [14], in experiment [15] and in experiment [17]. In addition, the activity change, positive = activation in experiment [7] was 16.9%. Moreover, the max response in [20] is 3.15%.

`CC(C)CC(C)CC(C)CC(C)COC(=O)c1ccccc1C(=O)OCC(C)CC(C)CC(C)CC(C)C` (configuration not stated): the Potency entry in experiment [1], in experiment [5], in experiment [6], in experiment [19], in [11] and in experiment [12] was “inactive” in each case. Besides, in experiment [18], the Potency result was “inactive”. For the same compound, the compound was classed as inactive in [2], in experiment [3], in [4], in [8], in experiment [9] and in [10]. Moreover, the compound was called inactive in experiment [13], in [14], in experiment [15], in experiment [16] and in experiment [17]. Also, the activity change, positive = activation in experiment [7] was -6.15%. For the same compound, the max response in experiment [20] is 4.21%.

Values taken from PubChem BioAssay (Tox21).
